The values below come from PubChem BioAssay.

Where “and” joins values, the source holds several entries; their conditions need not be identical. Equal values may be shown once. Calls of active or inactive are those of the source.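 The calls were made as follows: active = z-score of at least 1.8 in each of two replicates, scored against plate mean and spread of sample wells; inactive = the rest.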

One experiment in a line: survival rescue of mitochondrial mutant cells in low glucose, primary screen, MELAS cybrids, Rieske KO mouse fibroblasts, CellTiter-Glo (AID 1508586).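 Also: test concentration not given here; z relative to plate mean and SD of compound and empty wells.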 The following applies: Rieske KO mouse fibroblast survival, CellTiter-Glo 72 h. A general note: ATP-based viability assays read luminescence as a measure of living cells.
Turning to `COc1ccc(Nc2ncc(-c3ccccc3)o2)cc1OC`, the z-score was 0.00272.

`Fc1ccc(-c2nc3n(c2-c2ccncc2)CCS3)cc1` yielded a z-score of 0.11.

On to `CCn1c(-c2nonc2N)nc2cnc(Oc3cccc(NC(=O)c4ccc(OCCN5CCOCC5)cc4)c3)cc21`, for which the z-score came out at 0.152.

Compound `Cc1ccc(O)cc1Nc1ccnc2ccc(S(C)(=O)=O)cc12` displayed a z-score of 3.87.

For `CN(C)c1cc2c(Nc3ccc4c(cnn4Cc4ccccc4)c3)ncnc2cn1`, the z-score is -0.233.

Compound `Cc1ccc2c(-c3ccnc(Nc4ccc5c(c4)OCCO5)n3)c(-c3ccc(C(F)(F)F)cc3)nn2n1` displayed a z-score of 0.474.

`Cc1ccc(NC(=O)c2ccoc2)cc1-c1ccc(C(=O)NCC2CC2)cc1`: the z-score is -0.276.

On to `O=C(Nc1n[nH]c2cc(-c3cc(F)ccc3F)ccc12)C1CC1`, for which the z-score is -0.425.

Turning to `NC(=O)c1ccc(-c2nc(-c3ccc4c(c3)OCO4)c(-c3ccccn3)[nH]2)cc1`, the z-score was -0.512 and 0.389.

As for `CN(C)c1cc2c(Nc3ccc4nc(Cc5ccccc5)[nH]c4c3)ncnc2cn1`, the z-score was -0.0343.

In the case of `Cc1ccc(C(=O)NC2CCC2)cc1-c1ccc(C(=O)NCC2CC2)cc1`, the z-score was -0.404.

Consider `CCNC(=O)O[C@H]1CN[C@H](C#Cc2cc3ncnc(Nc4ccc(OCc5cccc(F)c5)c(Cl)c4)c3s2)C1`, for which the z-score was -0.264.

`COc1cc2ncn(-c3cc(O[C@H](C)c4ccccc4Cl)c(C(N)=O)s3)c2cc1OC`: the z-score turned out to be 5.68.

On to `Clc1ccc(CNc2nccc(-c3cnn4ncccc34)n2)cc1`, for which the z-score is -0.266.

Turning to `CCc1cccc(NC(=O)Nc2ccc(Oc3ccc4nc(NC(=O)OC)[nH]c4c3)cc2)c1`, the z-score was -0.621.

In the case of `COc1cc2ncn(-c3cc(OCc4ccccc4S(C)(=O)=O)c(C#N)s3)c2cc1OC`, the z-score was -0.131.

Compound `Cn1cc(/C=C2\C(=O)Nc3cccnc32)c2ccccc21` had a z-score of -0.515.

`COc1cc(N2CCN(C(C)C)CC2)ccc1Nc1nc(Nc2ccc(F)cc2C(N)=O)c2cc[nH]c2n1` displayed a z-score of 7.03.

In turn, `NC(=O)c1ccc2c(-c3ccnc(NCCCO)n3)c(-c3ccc(F)cc3)nn2c1` returned a z-score of -0.24.

`Fc1ccc(-c2ncn(C3CCNCC3)c2-c2ccnc(Oc3ccc4c(c3)OCO4)n2)cc1` yielded a z-score of -0.36.

`Fc1cccc(COc2ccc(Nc3ncnc4sc(-c5ccco5)cc34)cc2Cl)c1` gave a z-score of -0.52.

Turning to `Cc1ccc(O)cc1Nc1ccnc2cc(-c3ccccn3)ccc12`, the z-score is 4.8.

Compound `COc1ccc(-c2coc3ncnc(N)c23)cc1` gave a z-score of -0.245.

As to `N#Cc1c(NC(=O)c2ccccc2F)sc2c1CCCC2`, the z-score was -0.249 and 0.00256.

For `COc1ccc(-c2oc3ncnc(N)c3c2-c2ccc(NC(=O)Nc3cc(C(F)(F)F)ccc3F)cc2)cc1`, the z-score was -0.0748.

`CN(C)CCOc1ccc(-c2nc(-c3ccc4c(c3)CC/C4=N\O)c(-c3ccncc3)[nH]2)cc1` returned a z-score of 2.06.

In the case of `COc1ccc(COc2ccc(Cc3cnc(N)nc3N)cc2OC)cc1`, the z-score is -0.126 and -1.03.

For the compound `CS(=O)(=O)Nc1ccc(-c2ccc3c(NC(=O)C4CC4)n[nH]c3c2)cc1`, the z-score was -0.0618.

The compound `Cn1cc(C2=C(c3cn(CCCSC(=N)N)c4ccccc34)C(=O)NC2=O)c2ccccc21` returned a z-score of -1.11.

Regarding `Fc1ccc(-c2c(-c3ccncc3)nc3n2CCS3)cc1`, the z-score is -0.254.

In turn, `Cc1cc(O)cc(C)c1/C=C/c1cncc(C(=O)N(C)C)c1` gave a z-score of -0.0339.

Consider `CS(=O)(=O)CCNCc1nc(-c2ccc3ncnc(Nc4ccc(F)c(Cl)c4)c3c2)cs1`, for which the z-score is -0.331.

In the case of `Nc1ncnc2occ(-c3ccc(NC(=O)Nc4cc(C(F)(F)F)ccc4F)cc3)c12`, the z-score is -0.123 and -0.164.

Regarding `Nc1nccc(-c2c(-c3ccc(F)cc3)ncn2C2CCNCC2)n1`, the z-score was 0.00861 and -0.488.

Another experiment in a line: viability rescue of complex I mutant cybrids, primary screen, cell-based, galactose medium, ATP luminescence (AID 1645843).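 Also: positive z means more ATP and so rescue of galactose-driven cybrid death.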 The following applies: complex I mutant cybrid cells, 72 h, stronger effect = higher value.
Take `Fc1ccc(-c2nc3n(c2-c2ccncc2)CCS3)cc1`: the z-score is -0.365 (inactive).

Consider `CN(C)c1cc2c(Nc3ccc4c(cnn4Cc4ccccc4)c3)ncnc2cn1`, for which the z-score is -0.71 (inactive).

With `NC(=O)c1ccc(-c2nc(-c3ccc4c(c3)OCO4)c(-c3ccccn3)[nH]2)cc1`, the z-score was -0.03 (inactive).

For the compound `N#Cc1c(NC(=O)c2ccccc2F)sc2c1CCCC2`, the z-score was 0.305 (inactive).

For the compound `Cn1cc(C2=C(c3cn(CCCSC(=N)N)c4ccccc34)C(=O)NC2=O)c2ccccc21`, the z-score is -0.7 (inactive).
